# Bioassay records as filed in PubChem BioAssay.
# Compounds with a hit are over-represented: about 3.1% of the library has one in this group of screens.
# PAX8 reporter – PAX8 transcriptional activity inhibition; AID 652154; RMG-I TPO-luciferase reporter, SteadyGlo, 24 h; hit rate 1.2% among 360,000; inhibition, % at 12.6 µM;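 active means mean replicate inhibition at least 60% with every replicate also reaching 60%; inconclusive means only one of the two criteria is met; inactive means mean below 60% and not all replicates reaching 60%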;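 further: luciferase light reporting Pax8 driven TPO promoter activity; plate controls were median of neutral control wells for no effect and mitoxantrone controls for full effect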
# INS-1E GSIS act – GLuc luminescence reporter in INS-1E cells, primary screen for activators of glucose-dependent secretion of insulin; INS-1E GLuc reporter insulin secretion, 2-3 h; activation, % at 16.6 µM; hit rate 0.61% among 370,000; AID 743287;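 active means lowest replicate activation of at least 40%, so every replicate reaches that level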;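 further: 0% = median of neutral control wells and 100% = median of IBMX positive control wells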
# miR-122 sensor – blocks miR-122 activity in Huh7 sensor cells; Huh7 miR-122 Renilla luciferase sensor, 48 h; neutral wells = 0, positive control = 100; activation (reporter increase), % at 12.5 µM; hit rate 0.3% among 340,000; AID 602342;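 active means mean replicate activation score at least 90 and every replicate individually at or above 90; inconclusive means only one of the two criteria met; inactive means neither criterion met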;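 further: higher luciferase means less miR-122 activity so hits act as miR-122 inhibitors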
# HIV Env fusion – inhibitors of HIV Env-mediated cell fusion. inhibition, % at 12.3 µM. hit rate 1.1% among 360,000. HeLa-JRFL Env/CEM21 cell fusion, luciferase;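 active means mean replicate inhibition score of at least 50 and every replicate individually at or above 50; inconclusive means only one of the two criteria met; inactive means mean below 50 and not all replicates reaching 50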;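 further: 0% = plate neutral controls and 100% = maraviroc near 300 nM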
# Statin myotox sup – suppression of simvastatin myotoxicity; C2C12 myotubes + simvastatin, ATP luminescence, 48 h; scaled: DMSO 0, geranylgeraniol control 100; hit rate 0.78% among 330,000; rescue of ATP level, % at 7.49 µM; AID 602340;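 active means mean ATP rescue above about 67%, or every replicate alone reaching that limit, limit read from the data, passing the limit was not always enough; inconclusive means no clear call, values can overlap the other calls; inactive means mean under the limit and some replicate under it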;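 further: myotubes were challenged with 10 µM simvastatin during compound exposure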
# EWS-Fli block – inhibitors of EWS/Fli oncoprotein transcriptional activity | A673 NR0B1-luciferase reporter, viability-normalised | inhibition, % at 12.6 µM | hit rate 0.67% among 350,000;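 active means mean inhibition of at least 50% after viability correction, with every replicate also passing that limit; inconclusive means mean reaches 50% but only one of two replicates passes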;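 further: firefly luciferase signal divided by Alamar Blue viability fluorescence both relative to DMSO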
# The depositor's hits bear a star; ? = inconclusive; . = no result shown; [ ] = another dose, or the depositor's remark.
SMILES,PAX8 reporter,INS-1E GSIS act,miR-122 sensor,HIV Env fusion,Statin myotox sup,EWS-Fli block
CCSc1ccc(-c2nn(-c3ccccc3)cc2/C=C(/C#N)C(=O)NCCCOC)cc1,3.4,63.9*,.,-3.5,.,.
COc1ccccc1NC(=O)N1CC(=O)N2[C@H](CO)[C@@H](c3ccc(C#CC4CC4)cc3)[C@H]2C1,14.3,-2.2,.,.,.,1.3
OC[C@H]1O[C@@H](n2cnc3c(NC4CCCC4)ncnc32)[C@H](O)[C@@H]1O,23.6,.,-7.1,-5.6,-2.3,-11.7
COc1ccccc1-c1ccc2c(c1)O[C@H](CN(C)C)[C@H](C)CN([C@@H](C)CO)S2(=O)=O,.,-3.2,-1.0[16.7 µM],-41.8[16.7 µM],-16.8,0.0
Cc1cccc(NC(=O)CCc2ccc(N3C(N)=NC(N)=NC3(C)C)cc2)c1,65.5*,-2.2,.,12.9,.,?
Cc1ccc(S(=O)(=O)N2CCC(C(=O)Nc3nnc(-c4ccc(F)cc4)s3)CC2)cc1,3.8,28.7,.,-24.1,.,.
O=C1c2ccccc2C(=O)N1CSc1nnc(Nc2ccccc2F)s1,77.6*,-9.0,.,.,.,-7.6
C[C@@H]1CN([C@H](C)CO)S(=O)(=O)c2ccc(-c3cccc(F)c3)cc2O[C@@H]1CN(C)S(=O)(=O)c1ccccc1,.,-11.6,9.0[16.7 µM],107.0*[16.7 µM],-25.8,12.9
CC1Cc2cc(-c3csc(NC(=O)Cc4cccs4)n3)ccc2N1S(C)(=O)=O (configuration not stated),.,-34.6,-22.3,74.6*,.,.
COc1ccc(NC(=O)c2ccc3nc(-c4ccccc4)c(-c4ccccc4)nc3c2)c(OC)c1,9.5,.,.,11.8,.,9.4
CC(=O)Nc1cccc(-c2ccnc3c2CC(C(=O)NCc2cccc(Cl)c2)O3)c1 (configuration not stated),34.0,-16.8,4.2,-4.8,-52.0,63.1*
Cn1cnnc1SCC(=O)N1CCC(Cc2ccccc2)CC1,.,.,0.4,.,99.4*,.
Cc1ccc(S(=O)(=O)N2[C@@H]3CNC[C@H]2C3c2ccc(-c3ccccc3C)cc2)cc1 (some centres not stated),-6.8,0.6,.,.,.,14.4
Cc1ccc(S(=O)(=O)N(C)C[C@@H]2Oc3ccc(NC(=O)CCCCCC(=O)Nc4ccccc4N)cc3C(=O)N([C@@H](C)CO)C[C@@H]2C)cc1,-2.9,-0.7,.,.,.,.
CC(C)C#Cc1cnc2c(c1)C(=O)N([C@@H](C)CO)C[C@H](C)[C@@H](CN(C)C(=O)c1cccc(F)c1)O2,.,-16.8,0.4[16.7 µM],-8.0[16.7 µM],3.6,-15.7
CO[C@H]1CN(C)C(=O)c2cc(NC(C)=O)ccc2OC[C@H](C)N(CC2CC2)C[C@H]1C,10.4,4.8,.,.,3.1,-0.8
C[C@H]1CCCCO[C@@H](CN(C)C(=O)c2ccncc2)[C@@H](C)CN([C@@H](C)CO)C(=O)c2cc(NS(=O)(=O)c3ccc(Cl)cc3)ccc2O1,-7.5,-22.7,2.1[16.7 µM],8.3[16.7 µM],.,-2.8
CSCCC(NC(N)=O)C(=O)NCC1CCCCC1 (configuration not stated),.,.,-1.5,.,127.4*,.
COc1ccccc1-c1ccc2c(c1)O[C@@H](CN(C)Cc1ccc3c(c1)OCO3)[C@@H](C)CN([C@@H](C)CO)S2(=O)=O,66.3*,-24.2,5.0[16.7 µM],27.1[16.7 µM],-65.2,24.8
C#CCN(C[C@@H]1[C@@H](OC(=O)NC2CCCC2)[C@@H](OC(=O)NC2CCCC2)CN(C(=O)OC(C)C)N1C(=O)OC(C)C)S(=O)(=O)c1ccc(C)cc1,79.2*,-12.6,40.5,.,-0.7,18.8
COc1ccc(CN(C)C[C@@H]2OCCCC[C@@H](C)Oc3ccc(NC(=O)CCCCCC(=O)Nc4ccccc4N)cc3C(=O)N([C@H](C)CO)C[C@@H]2C)cc1,7.9,27.4,.,.,.,-10.0
COC(=O)[C@]1(CCS(=O)(=O)c2ccccc2)N=C(c2ccc(OCCCO)cc2)O[C@@H]1c1ccccc1CN=[N+]=[N-],95.0*,.,.,33.5[16.7 µM],.,27.0
COC(=O)CCn1nnc(-c2cccs2)n1,.,.,-6.1,-89.1,1.5,.
C[C@H]1CN([C@@H](C)CO)C(=O)c2cc(NC(=O)Cc3cn(C)c4ccccc34)ccc2O[C@@H]1CN(C)C(=O)Nc1ccc2c(c1)OCO2,.,19.3,-22.6[16.7 µM],.,35.7,-88.9
COc1ccc(C(=O)c2ccc(OC)cc2O)c(O)c1,-83.6,.,1.6,-272.2,128.3*,.
COCC(=O)NC[C@@H]1[C@H](c2ccccc2)[C@@H](CO)N1C(=O)c1ccccc1,5.0,22.8,-8.3[16.7 µM],.,14.6,-2.2
CC(C)CCCCCCCCCCCCC(=O)NCC(=O)NC1C(C)OC(Nc2ncnc3nc[nH]c23)C(O)C1O (configuration not stated),105.6*,.,1.3,?,.,23.4
C[C@@H]1CCCCO[C@H](CN(C)CC2CCCCC2)[C@H](C)CN([C@H](C)CO)C(=O)c2cc(NS(=O)(=O)c3ccc(Cl)cc3)ccc2O1,95.2*,-19.9,-26.7[16.7 µM],-13.0[16.7 µM],.,62.7*
